# D1 PAM – Potentiators of Human D1 Dopamine Receptor: qHTS. HEK293 TREx D1 cells, calcium flux, dopamine EC20 potentiation. 360,000 tested, 0.036% active. potentiation, % at 10 µM; in the data active = potentiation above about 30%; also: 0% is about no effect
# Target sequence (P21728 whole entry, looked up): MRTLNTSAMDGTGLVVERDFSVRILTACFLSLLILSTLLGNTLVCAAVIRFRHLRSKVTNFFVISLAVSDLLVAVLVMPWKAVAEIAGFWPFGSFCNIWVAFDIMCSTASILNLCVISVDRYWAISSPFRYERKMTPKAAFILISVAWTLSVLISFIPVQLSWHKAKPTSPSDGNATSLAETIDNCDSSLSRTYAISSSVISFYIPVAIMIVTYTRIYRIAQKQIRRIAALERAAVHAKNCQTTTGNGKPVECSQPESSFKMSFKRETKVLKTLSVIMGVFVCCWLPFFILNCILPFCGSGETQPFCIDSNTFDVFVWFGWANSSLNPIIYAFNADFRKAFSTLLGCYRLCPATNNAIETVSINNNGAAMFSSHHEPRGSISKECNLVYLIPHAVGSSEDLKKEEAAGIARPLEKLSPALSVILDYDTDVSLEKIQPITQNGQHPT
# Eya2 phos inh – qHTS Assay for Inhibitors of the Phosphatase Activity of Eya2 | recombinant Eya2, OMFP fluorescence dephosphorylation (OMFP is methylfluorescein phosphate) | Protein phosphatase EYA2 (Homo sapiens), O00167 | Potency, µM (highest dose often 76.9 µM), inactives show at the highest dose activity, negative = inhibition, usual class: inhibitors | AID 488837, 2010 | 330,000 tested, 0.006% active; also: potency is read from the fitted curve at half-maximal effect; % is scaled to controls: 0 for no effect and ±100 for the full control effect
#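 Eya2 protein (added as 0.2 uM solution) was preincubated with compound for 10 min at ambient temperature in 50 mM HEPES pH 7.5, 50 mM NaCl, 5 uM MgCl2, 0.05% BSA, 1 mM DTT. OMFP (added at 50 uM) then reacted 10 min; fluorescence read at 485/525 nm.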
# D1 antagonist – Antagonist of Human D 1 Dopamine Receptor: qHTS. D(1A) dopamine receptor (Homo sapiens), P21728. HEK293 TREx D1 cells, calcium flux, dopamine EC80; active compounds read low. activity change, negative = inhibition, % at 10 µM. 360,000 tested, 3.2% active. AID 504652, 2011; in the data active = activity change below about -30%; also: % is scaled to controls: 0 for no effect and ±100 for the full control effect
#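 Inducible Hek293 Trex D1 cells (tetracycline, overnight, 30 C). Calcium dye 30–90 min RT. Antagonist mode: EC80 dopamine added after 180 s compound read.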
# GALK inh – qHTS Assay for Inhibitors of Human Galactokinase (GALK). P51570. Purified GALK, Kinase-Glo residual ATP luminescence. Potency, µM (doses to about 57.5 µM), inactives show at the top dose activity change, negative = inhibition, actives largely listed as inhibitors. 270,000 tested, 0.007% active. AID 1868, 2009; also: potency is read from the fitted curve at half-maximal effect; % is scaled to controls: 0 for no effect and ±100 for the full control effect
#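 Galactose (100 uM) and ATP (35 uM) were turned over by 5 nM GALK for 1 h at RT. Kinase-Glo Plus then converted the remaining ATP into a luminescent signal.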
# USP2a inh – qHTS Assay for Inhibitors of Ubiquitin-specific Protease USP2a Using CHOP2 as the Reporter | Ubiquitin carboxyl-terminal hydrolase 2 (Homo sapiens), O75604 | USP2 core, Ub-CHOP2 coupled fluorogenic reporter, 485/531 | Potency, µM (highest dose often 38.3 µM), for inactives: at the highest dose activity change, negative = inhibition, most hits filed as inhibitors | 330,000 tested, 0.01% active | AID 463254, 2010;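 also: potency is read from the fitted curve at half-maximal effect; plate controls were DMSO wells for no effect and full inhibition by NEM control for full effect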
#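 Cell-free coupled assay: 10nM USP2 core preincubated 30min RT with compound in Tris-HCl pH 8.0/CaCl2/CHAPS buffer, then 25nM Ub-CHOP2 and 25nM reporter substrate; fluorescence (Ex 485/Em 531) read after 60min RT, normalized to NEM inhibition, concentration-response curves fitted.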
# D1 ag – Allosteric Agonists of the Human D1 Dopamine Receptor: qHTS. D(1A) dopamine receptor (Homo sapiens), P21728. HEK293 T-REx D1 cells, calcium flux, agonist mode. activation, % at 2 µM. 360,000 tested, 1% active; in the data active = activation above about 30%; also: 0% is about no effect
#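 Inducible HEK293 T-REx D1 cells, force-coupled to calcium signalling, were plated at 4000 cells/well with tetracycline and held overnight at 30 C. After no-wash calcium dye loading, compound-evoked calcium rise over 180 s flagged agonists.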
# * marks the source's active call; other numbers are inactive results; ? = inconclusive; . = not tested or not shown; ! = a repeat was not active. Sampled rows, rich in hits. Any-hit rate of the full collection: about 3.9%. Unless noted, calls follow the shape of the dose curve; as a rule, active = well fitted inhibition curve with a large enough effect; inconclusive = small, poorly fitted or top-dose-only effect, or effect the other way; inactive = flat fitted curve, though single readings scatter.
SMILES,D1 PAM,Eya2 phos inh,D1 antagonist,GALK inh,USP2a inh,D1 ag
O=C(NCCc1nc2ccccc2n1Cc1ccc(Cl)cc1Cl)c1ccco1,4,.,19,.,.,1
COCCn1c(C)cc(C2=NNC(=Nc3ccccc3F)SC2)c1C,0,2%,-4,2%,-9%,0
Cc1ccccc1OCCCCn1c(C2CC(=O)N(c3ccccc3Cl)C2)nc2ccccc21 (stereo not drawn),-4,.,-10,.,.,32*
Cc1ccc(Cn2c(=O)c3ccccc3n3c(-c4cccc(O)c4)nnc23)cc1,-1,.,-1,.,.,0
Clc1ccccc1CSc1nnc(Cn2cnc3ccccc32)n1-c1ccccc1,0,5%,-82*,1%,1%,2
c1ccc(SCCc2ccncc2)cc1,-4,-4%,-7,.,1%,4
O=C(c1ccc(F)cc1)N1CCN(CCc2ccncc2)CC1,0,.,-9,.,.,2
Cc1cccc(N2CCN(C(=O)Cn3cnc4sc(C)c(S(=O)(=O)N5CCN(c6ncccn6)CC5)c4c3=O)CC2C)c1 (stereo not drawn),2,.,-1,.,.,-2
COc1cc2c(cc1OC)CN(C(=O)c1cccc(S(=O)(=O)N3CCc4ccccc43)c1)CC2,-4,-4%,-34*,.,3%,5
O=C(NNC(=O)c1cc(-c2ccncc2)nc2ccccc12)c1cccc(Cl)c1,-4,5%,-41*,.,1%,3
Cc1cc(OCc2cc(C(=O)N(C)C3CCOC3)no2)cc(C)c1Cl (stereo not drawn),-4,-2%,-47*,5%,-1%,12
CC1CCCCN1S(=O)(=O)c1ccc2c(c1)oc(=O)n2CC(=O)Nc1ccc(Cl)cc1 (stereo not drawn),1,.,-20,.,.,5
CCOc1ccc(-n2c(=O)c3c(C)c(C)sc3n(CC(=O)NCCc3ccccc3)c2=O)cc1,2,.,9,.,.,0
CC(Oc1ccc(F)cc1)C(=O)Nc1cc(-c2ccc(F)c(F)c2)no1 (stereo not drawn),-1,.,-41*,.,.,111*
COc1ccc(-c2noc(CSc3nnc(Cc4ccccc4)n3-c3ccccc3)n2)cc1OC,0,.,1,.,.,16
O=C(COC(=O)CCCNC(=O)c1ccc(Cl)cc1)NCc1ccccc1Cl,-6,-4%,-10,0%,1%,77*
Cc1cc(SCC(=O)OCC(=O)N2CCN(C(=O)c3ccco3)CC2)c(C)cc1Br,-6,-9%,-18,0%,-4%,44*
Cc1ccccc1NC1=C(Cl)C(=O)OC1OC(=O)c1ccccc1C (stereo not drawn),-1,-5%,-22,0%,-2%,1
O=C(CO/N=C/c1ccc(OC(F)F)cc1)NCc1cccs1,-7,-2%,-1,2%,1%,5
O=C(NCCS(=O)(=O)N1CCN(c2ccccc2F)CC1)c1ccco1,-2,5%,1,.,1%,0
O=C(CCc1nc2ccccc2c(=O)[nH]1)OCc1cccc(C(F)(F)F)c1,-3,3%,-11,0%,1%,0
FC(F)C(F)(F)c1cc(-c2ccccc2)n[nH]1,-5,-24%,4,0%,-1%,43*
Cn1c2cc(B(O)O)sc2c2cnn(Cc3c(F)cccc3F)c(=O)c21,1,-1%,9,.,-8%,4
CCN1CCN(CCCOc2ccccc2-c2ccccc2)CC1,-4,6%,-9,6%,-16%,17
CC(C)Oc1ccc(CNC(=O)Cn2c(=O)c3cccn3c3cccnc32)cc1,-16,7%,-81*,1%,1%,1
SMILES,D1 PAM,Eya2 phos inh,D1 antagonist,GALK inh,USP2a inh,D1 ag
Cc1nn(C)cc1CNC(=O)C1C2CCC(C2)C1C(=O)O (stereo not drawn),-3,-7%,-32*,7%,2%,6
Cc1n[nH]c(C)c1CCCCOc1ccccc1[N+](=O)[O-],-5,4%,-33*,-3%,3%,19
Cc1cc(C)c(-c2csc(NC(=O)C3=COCCO3)n2)c(C)c1,-4,-16%,-30*,.,-3%,12
Nc1nonc1-n1nnc(C(=O)N/N=C/c2ccoc2)c1CSc1ccccc1,-12,-2%,-22,-3%,3%,4
COc1cc(NC(=O)CSC2=Nc3ccccc3N=C(c3ccc(F)cc3)C2)cc(OC)c1,-3,.,-8,.,.,6
CC(=O)c1c(C)[nH]c(C(=O)Nc2cccc(C(F)(F)F)c2)c1C,-10,-4%,-33*,5%,2%,14
COC(=O)CSc1nc2ccccc2o1,-6,16%,-37*,3%,0%,1
Cc1ccc2nc(SCc3nnc(-c4cccs4)o3)[nH]c2c1,-1,15%,-37*,10%,-1%,1
CCc1ccccc1NC(=O)Cn1nnc(C(=O)Nc2ccc(OC)c(OC)c2)c1N,-4,.,3,.,.,0
Nc1nc(SCC(=O)Nc2cccc(S(=O)(=O)N3CCCCCC3)c2)n[nH]1,-5,-4%,.,0%,-1%,0
CCc1ccc(NC(=O)CSc2nc(C)cc(COC)c2C#N)cc1,2,.,-11,.,.,2
CCCN1C2CCCC1CC(NC(=O)c1ccc(Br)cc1)C2 (stereo not drawn),-6,1%,-48*,0%,-7%,5
Cc1cc(NC(=S)Nc2ccc(C)c(Cl)c2)n[nH]1,-4,-3%,-39*,-4%,1%,1
CCc1c(C)nc2nncn2c1Nc1ccc(Cl)cc1,0,.,-19,.,.,3
O=c1[nH]c2ccc(NCc3ccc(-c4cccc(Cl)c4)o3)cc2[nH]1,-1,.,-22,.,.,37*
O=C(CSc1nnc2sc3ccccc3n12)N1CCN(c2ccccc2)CC1,-5,-7%,-59*,-2%,1%,-3
CCCCCCCCOC(=O)c1ccc(N)cc1,-4,-27%,-7,-1%,3%,1
c1ccc(-n2nnnc2CN2CCOCC2)cc1,4,14%,3,0%,0%,3
CCCn1c(SCC(=O)O)nc2ccccc21,1,-7%,-88*,0%,2%,2
Cc1nc(-c2ccc(S(=O)(=O)N3CCN(C4c5ccccc5-c5ccccc54)CC3)s2)cs1,-4,4%,6,.,10%,1
COc1ccccc1NC(=O)NNC(=O)c1cc2ccccc2cc1O,-11,3%,-34*,-1%,-1%,17
